According to PubChem BioAssay:
A number with no mark means an inactive call. For some of these results: Entries with a potency or affinity are not part of this list. Calls of active or inactive are those of the source. Unless noted, the rule behind the calls is not given here.

Columns and labels:
[1] = antimalarial activity against Dd2 strain (AID 2302;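 active = growth inhibition above 50% at the single 2 µM test dose, taken to imply half-maximal potency below 2 µM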;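 note: 0% = DMSO untreated growth and 100% = chloroquine plus artemisinin killed control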); conditions: P. falciparum Dd2 in RBCs, LDH growth readout, 72 h; at 2 µM; stronger effect = higher value
[2] = HepG2 cytotoxicity, primary screen, cytotoxicity control for P. falciparum antimalarial project, cell-based, ATP luminescence (AID 2303;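 active = inhibition above 50%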;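 note: 0% = DMSO wells and 100% = digitonin-killed cells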); conditions: HepG2 viability, 24-48 h, at 10 µM, stronger effect = higher value
[3] = biological target: L-lactate dehydrogenase (Plasmodium falciparum (isolate CDC / Honduras)) (UniProt Q27743); assay: PfLDH activity inhibition – cell lysate, 3D7 strain, counter-screen for P. falciparum growth inhibition project (AID 2304);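 note: 0% = vehicle and 100% = reference inhibitor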; conditions: P. falciparum 3D7 crude extract, LDH APAD/NBT absorbance; at 2 µM; stronger effect = higher value
[4] = inhibition of 3D7 malaria parasite growth – strain 3D7 (AID 2306);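 note: 0% = DMSO wells and 100% = chloroquine plus artemisinin control wells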; conditions: P. falciparum 3D7 erythrocytic growth, LDH absorbance, 72 h; at 2 µM; stronger effect = higher value
[5] = biological target: Calcium-dependent protein kinase 1 (Plasmodium falciparum (isolate 3D7)) (UniProt P62344); assay: PfCDPK1 kinase inhibitors, biochemical, TCAMS library (AID 1159585; cut-off not given, nearly all actives have IC50 up to about 0.98 µM;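 note: inhibitors leave more ATP so luminescence rises with inhibition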); conditions: recombinant PfCDPK1, Kinase-Glo ATP depletion luminescence
[6] = biological target: Plasmodium falciparum protein kinase 6 (PK6, PF3D7_1337100) (UniProt Q8IDW1); assay: PfPK6 kinase inhibitors, biochemical, TCAMS library (AID 1159586); conditions: recombinant PfPK6, Kinase-Glo ATP depletion luminescence
[7] = biological target: Protein kinase 7 (PK7), Plasmodium falciparum 3D7 (PF3D7_0213400) (UniProt Q7YTF7); assay: inhibition of Plasmodium PK7 catalytic activity – biochemical, TCAMS antimalarial set, Kinase-Glo luminescence (AID 1159587); conditions: recombinant PfPK7, Kinase-Glo ATP depletion luminescence
[8] = biological target: Calcium-dependent protein kinase 4 (Plasmodium falciparum (isolate 3D7)) (UniProt Q8IBS5); assay: PfCDPK4 kinase inhibitors, biochemical, TCAMS library (AID 1159588; cut-off not given, nearly all actives have IC50 up to about 0.91 µM); conditions: recombinant PfCDPK4, Kinase-Glo ATP depletion luminescence
Sequence of Calcium-dependent protein kinase 4 (Plasmodium falciparum (isolate 3D7)) (Q8IBS5 whole entry, looked up): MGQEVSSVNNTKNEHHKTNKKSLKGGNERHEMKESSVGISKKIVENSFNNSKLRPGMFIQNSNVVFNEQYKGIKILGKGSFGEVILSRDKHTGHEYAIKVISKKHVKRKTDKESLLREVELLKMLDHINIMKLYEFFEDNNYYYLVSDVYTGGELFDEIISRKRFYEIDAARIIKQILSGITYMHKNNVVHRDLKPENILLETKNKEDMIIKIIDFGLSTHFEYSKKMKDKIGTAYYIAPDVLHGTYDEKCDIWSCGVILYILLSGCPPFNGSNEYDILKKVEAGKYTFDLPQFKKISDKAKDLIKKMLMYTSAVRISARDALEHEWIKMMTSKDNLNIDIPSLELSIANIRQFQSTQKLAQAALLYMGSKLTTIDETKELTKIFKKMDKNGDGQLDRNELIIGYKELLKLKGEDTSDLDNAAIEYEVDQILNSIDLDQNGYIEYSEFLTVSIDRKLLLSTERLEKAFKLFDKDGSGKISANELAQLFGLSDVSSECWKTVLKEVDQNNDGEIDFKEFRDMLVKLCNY

Sequence of Plasmodium falciparum protein kinase 6 (PK6, PF3D7_1337100) (Q8IDW1 1-305): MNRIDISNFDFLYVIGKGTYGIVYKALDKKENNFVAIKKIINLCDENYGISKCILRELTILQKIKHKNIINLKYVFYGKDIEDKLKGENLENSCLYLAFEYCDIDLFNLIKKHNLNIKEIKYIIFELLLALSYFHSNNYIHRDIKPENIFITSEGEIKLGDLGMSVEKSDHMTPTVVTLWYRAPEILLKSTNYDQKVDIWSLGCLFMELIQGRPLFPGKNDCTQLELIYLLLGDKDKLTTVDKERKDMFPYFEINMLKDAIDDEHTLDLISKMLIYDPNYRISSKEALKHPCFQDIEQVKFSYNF
Sequence of Protein kinase 7 (PK7), Plasmodium falciparum 3D7 (PF3D7_0213400) (Q7YTF7 1-343): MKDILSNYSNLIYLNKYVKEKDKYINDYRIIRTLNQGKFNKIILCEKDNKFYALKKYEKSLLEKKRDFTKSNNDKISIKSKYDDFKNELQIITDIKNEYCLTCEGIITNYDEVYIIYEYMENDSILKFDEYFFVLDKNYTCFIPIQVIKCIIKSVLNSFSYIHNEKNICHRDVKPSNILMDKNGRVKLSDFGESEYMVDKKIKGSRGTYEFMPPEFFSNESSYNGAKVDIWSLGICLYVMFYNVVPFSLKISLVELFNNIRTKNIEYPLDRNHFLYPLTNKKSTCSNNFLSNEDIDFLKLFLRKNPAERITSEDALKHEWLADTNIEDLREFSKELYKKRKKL
Sequence of Calcium-dependent protein kinase 1 (Plasmodium falciparum (isolate 3D7)) (P62344 whole entry, looked up): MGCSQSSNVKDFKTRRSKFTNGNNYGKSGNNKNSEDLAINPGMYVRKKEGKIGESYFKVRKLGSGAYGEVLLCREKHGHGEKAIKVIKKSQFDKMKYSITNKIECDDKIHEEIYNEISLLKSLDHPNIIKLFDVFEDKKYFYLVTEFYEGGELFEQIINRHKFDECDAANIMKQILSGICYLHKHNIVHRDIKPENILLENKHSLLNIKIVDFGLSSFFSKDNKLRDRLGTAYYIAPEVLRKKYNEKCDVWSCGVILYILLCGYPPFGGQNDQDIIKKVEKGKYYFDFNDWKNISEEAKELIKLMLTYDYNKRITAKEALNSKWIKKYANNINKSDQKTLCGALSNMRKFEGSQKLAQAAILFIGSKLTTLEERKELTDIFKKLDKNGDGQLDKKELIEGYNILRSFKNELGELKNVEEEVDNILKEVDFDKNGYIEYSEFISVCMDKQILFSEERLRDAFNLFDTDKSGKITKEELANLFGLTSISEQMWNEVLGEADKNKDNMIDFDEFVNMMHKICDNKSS
Sequence of L-lactate dehydrogenase (Plasmodium falciparum (isolate CDC / Honduras)) (Q27743 whole entry, looked up): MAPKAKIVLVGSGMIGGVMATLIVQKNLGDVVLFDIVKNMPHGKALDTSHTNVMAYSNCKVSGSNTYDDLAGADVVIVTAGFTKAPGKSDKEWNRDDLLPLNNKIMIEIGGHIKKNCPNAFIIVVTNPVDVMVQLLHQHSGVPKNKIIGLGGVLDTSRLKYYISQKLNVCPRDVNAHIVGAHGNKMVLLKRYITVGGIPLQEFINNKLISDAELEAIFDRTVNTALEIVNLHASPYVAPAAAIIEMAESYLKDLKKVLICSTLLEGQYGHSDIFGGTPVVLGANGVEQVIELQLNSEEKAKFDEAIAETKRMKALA

Row | SMILES | growth inhibition [1] | inhibition [2] | inhibition [3] | growth inhibition [4] | outcome [5] | outcome [6] | outcome [7] | outcome [8]
1 | O=C(Cc1cccc(Cl)c1)Nc1cccc(-c2c[nH]c3nc(Nc4cccc(O)c4)ncc23)c1 | 74% (active) | 23% | 3% | 100% (active) | inactive | inactive | inactive | inactive
2 | COc1cccc(-c2ccc(C(=O)NC3CCN(Cc4ccc(C(C)(C)C)cc4)CC3)s2)c1 | 23% | 43% | -2% | 85% (active) | inactive | inactive | inactive | inactive
3 | COc1ccc(NC(=O)CCNc2ccnc(NCCc3ccc(F)cc3)n2)cc1 | 5% | 4% | -3% | 94% (active) | inactive | inactive | inactive | inactive
4 | Cc1ccc(/C=C/C(=O)NC2CCC(N3CCC(c4ccccc4C)CC3)CC2)cc1F (stereo not drawn) | 18% | 51% (active) | 2% | 96% (active) | inactive | inactive | inactive | inactive
5 | Cc1cccc2[nH]c(-c3ccc(-c4cccc(NC(=O)Nc5ccccc5)c4)cc3)nc12 | 14% | 18% | 9% | 101% (active) | inactive | inactive | inactive | inactive
6 | CCCC(=O)Nc1ccc(Nc2nc(C)cc(N3CCCC3)n2)cc1 | 46% | 31% | 4% | 100% (active) | inactive | inactive | inactive | inactive
7 | CCOc1ccc(Nc2nc(N)c3ccccc3n2)cc1 | 6% | 28% | 2% | 90% (active) | inactive | inactive | inactive | inactive
8 | O=C(Nc1cccc(-c2cc(-c3c(Cl)cccc3Cl)no2)c1)c1cncc(-c2cccs2)c1 | 39% | -1% | -2% | 91% (active) | inactive | inactive | inactive | inactive
9 | Cc1cc(Nc2cccc(C(F)(F)F)c2)nc(N)n1 | 24% | 5% | 1% | 98% (active) | inactive | inactive | inactive | inactive
10 | O=C(NC1CCN(Cc2cccc(C(F)(F)F)c2)CC1)c1ccc(-c2cccc(C(F)(F)F)c2)s1 | 54% (active) | 36% | -2% | 94% (active) | inactive | inactive | inactive | inactive
11 | NC(N)=Nc1ccc(C(=O)O)c(O)c1 | 1% | -3% | -3% | 94% (active) | inactive | inactive | inactive | inactive
12 | N#Cc1cccc(C(=O)Nc2cccc(-c3cccc(CN4CCNCC4)c3)c2)c1 | 10% | 37% | -3% | 89% (active) | inactive | inactive | inactive | inactive
13 | Fc1ccc2nc(-c3cccc(-c4cccc(CN5CCN(c6ccncc6)CC5)c4)c3)[nH]c2c1 | 99% (active) | 71% (active) | 1% | 102% (active) | inactive | inactive | inactive | inactive
14 | CC(C)c1ccc(OCCCON2C(N)=NC(N)=NC2(C)C)cc1 | 97% (active) | 69% (active) | 0% | 93% (active) | inactive | inactive | inactive | inactive
15 | CC(C)(C)NS(=O)(=O)c1cc(C(=O)N2CCC(CCN3CCC(O)(c4cccc(C(F)(F)F)c4)CC3)(c3cccc(F)c3)CC2)c(Cl)cc1F | 55% (active) | 15% | -6% | 88% (active) | inactive | inactive | inactive | inactive
16 | COc1ccc(Cc2nc3c(n2C(C)=O)SC(c2ccc(Cl)c(Cl)c2)=NN3C(C)=O)cc1 | 22% | -2% | -6% | 94% (active) | inactive | inactive | inactive | inactive
17 | COc1ccc2nccc([C@@H](O)CN3CCC(NC(=O)C(c4cc5ccccc5o4)N4CCN(Cc5ccccc5)CC4)CC3)c2c1 (stereo partly drawn) | 75% (active) | 30% | -5% | 91% (active) | inactive | inactive | inactive | inactive
18 | Cc1ccc(Cl)cc1N1CCN(CCCNC(=O)C2CCN(c3nc4ccccc4[nH]3)CC2)CC1 | -3% | 41% | -1% | 88% (active) | inactive | inactive | inactive | inactive
19 | CC(CN1CCN(C)CC1)C(=O)Nc1cccc(-c2cccc(-c3nc4ccccc4[nH]3)c2)c1 (stereo not drawn) | 19% | 23% | -3% | 88% (active) | inactive | inactive | inactive | inactive
20 | N#Cc1ccc(Sc2nnc(-c3ccccc3Cl)n2CC2CCCCC2)cc1[N+](=O)[O-] | 34% | 30% | 1% | 85% (active) | inactive | inactive | inactive | inactive
21 | Cc1cc(=O)c2cc(-c3ccc(OC(F)(F)F)cc3)ccc2[nH]1 | 95% (active) | -3% | 3% | 96% (active) | inactive | inactive | inactive | inactive

Row | SMILES | growth inhibition [1] | inhibition [2] | inhibition [3] | growth inhibition [4] | outcome [5] | outcome [6] | outcome [7] | outcome [8]
22 | Cc1cc(N2CCN(C)CC2)nc2ccc(NC(=O)c3cccc(N(C)C)c3)cc12 | 23% | 9% | 4% | 85% (active) | inactive | inactive | inactive | inactive
23 | C=CCC(C)n1ncc2c3c(N)nc(N)nc3ccc21 (stereo not drawn) | 95% (active) | 66% (active) | -3% | 93% (active) | inactive | inactive | inactive | inactive
24 | CC(=O)C1=NN(c2ccc(Cl)cc2)C(c2cccs2)N1c1ccccc1 (stereo not drawn) | 70% (active) | -3% | 3% | 88% (active) | inactive | inactive | inactive | inactive
25 | CC1CCc2sc(-c3nnc(SC(C)C(=O)NC4CC4)o3)cc2C1 (stereo not drawn) | 69% (active) | 5% | -4% | 83% (active) | inactive | inactive | inactive | inactive
26 | CC(C)N(CCOc1ccc2c(c1)N(C(=O)Nc1ccc(Cl)c(Cl)c1)CC2)C(C)C | 39% | 15% | 3% | 101% (active) | inactive | inactive | inactive | inactive
27 | CN1CCN(c2ccc(Nc3c(C(N)=O)cnc4cc(-c5ccoc5)ccc34)cc2C(F)(F)F)CC1 | 97% (active) | 13% | -9% | 100% (active) | inactive | inactive | inactive | inactive
28 | COc1ccc2ncc(C#N)c(CCN3[C@@H]4CC[C@H]3CC(NCc3ccc5c(n3)NC(=O)CS5)C4)c2c1 (stereo partly drawn) | 27% | 6% | -1% | 95% (active) | inactive | inactive | inactive | inactive
29 | COc1cccc(-c2ccc3c(-c4cccc(S(C)(=O)=O)c4)cnc(N)c3c2)c1 | 21% | 45% | -6% | 96% (active) | inactive | inactive | inactive | inactive
30 | COc1ccc2nccc([C@@H](O)CN3CCC(NC(=O)c4ccc(-c5ccccc5)s4)CC3)c2c1 | 81% (active) | 10% | -6% | 100% (active) | inactive | inactive | inactive | inactive
31 | CCC(C)NS(=O)(=O)c1ccc2nc(Nc3ccc(C)cc3)n(C3CCCCC3)c2c1 (stereo not drawn) | 97% (active) | -9% | -4% | 97% (active) | inactive | inactive | inactive | inactive
32 | CON(C)C(=O)[C@@H](CCCCNC(=O)OCc1ccccc1)NC(=O)OC(C)(C)C | -1% | 5% | -4% | 98% (active) | inactive | inactive | inactive | inactive
33 | CC1CN(Cc2cccc(F)c2)CCN1c1ccc(NC(=O)c2cccs2)cc1 (stereo not drawn) | 96% (active) | -1% | -2% | 96% (active) | inactive | inactive | inactive | inactive
34 | CS(=O)(=O)Cc1ccc(Nc2nccc(NC3CCN(c4nccc(C(F)(F)F)n4)CC3)n2)cc1 | 23% | 34% | -3% | 88% (active) | inactive | inactive | inactive | inactive
35 | CCn1c(-c2nonc2N)nc2cnc(Oc3cccc(NC(=O)c4ccc(OCCN5CCCC5)cc4)c3)cc21 | 1% | 25% | 2% | 92% (active) | inactive | inactive | inactive | inactive
36 | COc1cc(NCCCNCc2cn(Cc3cc(Br)cc(Br)c3)c3ccccc23)nc2ccccc12 | 85% (active) | 99% (active) | 4% | 100% (active) | inactive | inactive | inactive | inactive
37 | Cc1onc(-c2c(F)cccc2Cl)c1C(=O)Nc1ccccc1I | 52% (active) | -8% | -4% | 99% (active) | inactive | inactive | inactive | inactive
38 | CC(C)N1CCC(N(Cc2ccc(-c3ccc(Cl)cc3)cc2)C(=O)Cn2c(CCc3cccc(F)c3F)nc(=O)c3ccccc32)CC1 | 70% (active) | 61% (active) | 5% | 86% (active) | inactive | inactive | inactive | inactive
39 | Cc1noc(C)c1-c1cccc(CNCc2ccc(-c3cccc(-c4nc5ccccc5[nH]4)c3)cc2)c1 | 57% (active) | 50% (active) | -1% | 100% (active) | inactive | inactive | inactive | inactive
40 | O=C(Nc1ccc(Cl)cc1)c1cccc2[nH]c(C(F)(F)F)nc12 | 98% (active) | 84% (active) | -6% | 93% (active) | inactive | inactive | inactive | inactive
41 | O=C(CCc1cccnc1)Nc1cccc(-c2ccc(-c3nc4ccc(C(F)(F)F)cc4[nH]3)s2)c1 | 13% | 35% | 2% | 89% (active) | inactive | inactive | inactive | inactive
